# System: HepG2
# Experiment: GSK_TCMDC: Percent inhibition of human HepG2 cell line. Test compounds present at 10uM.
# Assay type: functional
row,Structure (SMILES),Inhibition [%]
1,COc1ccc(NC(=O)Nc2cc(C)nc3cccnc23)cc1Cn1ccnc1,12
2,CC(C)CC(=O)N1CCNC[C@@H]1C(=O)NCCSCc1c(F)cccc1Cl.O=C(O)C(F)(F)F,1
3,CCCNCc1ccc(-c2ccc(CN(CCOC)C(=O)c3cnc(C)cn3)cc2)nc1.O=C(O)C(F)(F)F,0
4,Cc1c(C(=O)NCc2ccncc2)sc2nc(-c3cccc([N+](=O)[O-])c3)cn12,18
5,O=C(Cc1ccc(-n2cnnn2)cc1)N(Cc1cncn1Cc1cccc(C(F)(F)F)c1)CC1CC1,0
6,CN(C)C(=O)CCCn1c(CNCCCNc2cc(=O)c3ccccc3[nH]2)cc2c(Cl)cc(Cl)cc21.Cl,1
7,CC(C)CNCc1ccc(-c2cccc(CNc3ccc4ncccc4c3)c2)cc1.O=C(O)C(F)(F)F,29
8,CCc1cc2c3c(N)nc(N)nc3ccc2n1C(C)CC (stereo not given),73
9,Cc1cc(C(=O)Nc2nc(-c3ccccn3)nc3ccsc23)no1,44
10,COc1ccc(NC(=O)c2cc(NC(=O)C3(N)CC3)c(=O)n(Cc3ccc(C(N)=O)cc3)c2)cc1.O=C(O)C(F)(F)F,21
11,N#Cc1ccc(-c2ccc(C(=O)NCCCCN3CCC(c4ccc5c(c4OCc4ccncc4)CCCC5)CC3)cc2)cc1,41
12,COc1cccc2cc(C(=O)N[C@@H](CC(C)C)C(=O)N[C@H](/C=N/NC(=O)Cc3cccnc3)CCc3ccccc3)oc12,6
13,COc1ccc2nccc([C@@H](O)CN3CCC(NCc4cc5c(cc4F)SCC(=O)N5)CC3)c2n1,14
14,CN(C)CCOc1ccc(NC(=O)NC(C)(C)c2nc(-c3ccc(Cl)c(O)c3)c(-c3ccncc3)[nH]2)cc1.Cl,22
15,CCNC(=O)Nc1ccc(N(C)c2ccnc(NC3CC3)n2)cc1,21
16,CN(C)Cc1ccc2nc(-c3cccc(Cc4cc(Cl)ccc4OCc4ccc(Cl)cc4F)n3)[nH]c2c1.Cl,43
17,Cc1cccc2nc(-c3cccc(-c4ccc(NC(=O)c5cnn6cccnc56)cc4)c3)[nH]c12,99
18,COc1cccc2cc(C(=O)N[C@@H](CC(C)C)C(=O)N[C@H](/C=N/NC(=O)c3ccccc3)Cc3c[nH]cn3)oc12,3
19,CCn1cc(CN2CCCC(C(=O)Nc3ccc(-c4nc5ccccc5[nH]4)cc3)C2)cn1 (stereo not given),8
20,CN(CCN(C)CC(O)c1ccc(Cl)c(Cl)c1)CC(O)c1ccc(Cl)c(Cl)c1.Cl (stereo not given),22

row,Structure (SMILES),Inhibition [%]
1,Cc1nc(-c2ccccc2)nc(N2CCN(C(=O)c3ccco3)CC2)c1Cc1ccccc1F,7
2,CC(C)Cn1ncc2c3c(N)nc(N)nc3ccc21,63
3,O=C(Cc1ccccc1)NC(c1ccco1)c1cc(Cl)c2cccnc2c1O (stereo not given),44
4,CCN(C(=O)CSc1cc(C)c2cc(C)cc(C)c2n1)C1CCS(=O)(=O)C1 (stereo not given),5
5,Cc1ccc(C(C)C)cc1CON1C(=N)N=C(N)NC1(C)C.Cl,66
6,O=C(/C=C/c1ccc2ccccc2c1)NCC1(c2ccc(-c3ccccc3)cc2)CCOCC1,9
7,O=c1c2ccccc2[nH]c2nc3ccccc3c(Nc3ccccc3)c12,8
8,COc1ccc(-c2nc(NC(=O)Cc3coc4cc(OC)ccc34)sc2C)cc1,9
9,Cc1ccc(NC(C)C(=O)Nc2ccc(C#N)cc2)cc1S(=O)(=O)N1CCCCC1 (stereo not given),11
10,Cc1cc(-c2nc3cncc(-c4cccc(CN5CCCC5Cc5cccnc5)c4)c3n2C)nn1C.O=C(O)C(F)(F)F (stereo not given),0
11,CCOC(=O)c1cn(CC)c2cc(F)c(OC3CC4CCC3(C)C4(C)C)cc2c1=O (stereo not given),0
12,CC[C@H](C)CNC(=O)c1ccnc(-c2ccc(CNCCCc3ccccc3)cc2)c1.O=C(O)C(F)(F)F,17
13,CCCNc1nc(Nc2ccccc2C)nc2ccccc12,13
14,Cc1cc(Oc2ccc(-n3ccnc3)cc2)nc(N2CCN(CCCN3CCCC3)CC2)n1.O=C(O)C(F)(F)F,5
15,COc1cc(OCCCN(C)Cc2ccc(OC)c(OC)c2)ccc1NC(=O)c1cccc2c(O)c3cccc(F)c3nc12,10
16,Cn1cc(CN2CCCC(COC(c3ccccc3)c3ccccc3)C2)cn1 (stereo not given),24
17,O=C(Nc1cccc(-c2nn3ccccc3c2-c2ccnc(Nc3ccc(-c4cc[nH]n4)cc3)n2)c1)c1c(F)cccc1F,68
18,C[C@@H](Oc1cc(-n2cnc3cc(SCCN4CCN(C)CC4)ccc32)sc1C(N)=O)c1ccccc1Cl,46
19,O=C(Cc1cccc(O)c1)NCC(Cc1ccc(O)cc1)c1ccccc1 (stereo not given),0
20,Nc1ccc(Oc2ccc(Cc3cnc(N)nc3N)cc2)cc1,10

# — ChEMBL document CHEMBL1157539, “Thousands of chemical starting points for antimalarial lead identification” (Nature, 2010)
